Source: PubChem (National Center for Advancing Translational Sciences (NCATS))
This excerpt belongs to a sample that is enriched for hits.
Giardia FBPA inh – inhibitors of Giardia lamblia fructose-1,6-bisphosphate aldolase. purified Giardia FBPA. AID 2451. 0.71% of 290,000 active. A8B2U2. Potency, µM (top dose mostly 59.6 µM), without a hit: top-dose activity, negative = inhibition, most hits filed as inhibitors; note: potency is the fitted concentration of half-maximal effect; % is set by controls: 0 for no effect and ±100 for the full control effect; nearly all actives have a fitted effect of over 55% in size
Target sequence (A8B2U2 whole entry, looked up): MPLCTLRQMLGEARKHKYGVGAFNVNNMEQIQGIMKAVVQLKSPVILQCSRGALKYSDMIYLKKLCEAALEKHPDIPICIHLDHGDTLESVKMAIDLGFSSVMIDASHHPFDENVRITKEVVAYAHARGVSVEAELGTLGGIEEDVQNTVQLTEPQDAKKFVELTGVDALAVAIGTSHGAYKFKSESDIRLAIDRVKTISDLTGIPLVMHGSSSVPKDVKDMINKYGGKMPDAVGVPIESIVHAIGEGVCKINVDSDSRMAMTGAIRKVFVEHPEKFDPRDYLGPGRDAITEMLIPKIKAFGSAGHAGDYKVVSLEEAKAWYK
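Giardia FBPA (40 nM reagent) was preincubated 10 min at RT with compound (up to 57.5 uM final), then substrate plus GAPDH/TPI/NAD/arsenate coupling system with diaphorase/resazurin was added; resorufin fluorescence (525/598 nm) was read after 20 min.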
Sm TGR inh – inhibitors of Schistosoma mansoni thioredoxin glutathione reductase; Q962Y6; purified TGR, DTNB reduction, TNB absorbance 405 nm; Potency, µM (series often up to 114 µM), without a hit: at the highest dose activity change, negative = inhibition, hits mostly inhibitors; 3% of 360,000 active; AID 485364; note: potency is the fitted concentration of half-maximal effect; % is set by controls: 0 for no effect and ±100 for the full control effect; nearly all actives have a fitted effect of over 60% in size
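TGR 20 nM + NADPH 100 uM (dispensed conc.), cpd preinc 15 min RT; start with NADPH (500 uM addition) then DTNB (15 mM addition). Kinetic TNB absorbance, 405 nm filter. Four-parameter Hill fit across titration.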
TbPYK inhibitor – inhibitors of Trypanosoma brucei pyruvate kinase; Q57TT1; TbPYK enzyme, Kinase-Glo Plus ATP luminescence, 45 min; Potency, µM (series often up to 76.8 µM), for the others: at the highest dose activity, negative = inhibition, actives largely listed as inhibitors; 0.12% of 410,000 active; note: potency is the fitted concentration of half-maximal effect; % is set by controls: 0 for no effect and ±100 for the full control effect; nearly all actives have a fitted effect of over 50% in size
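ADP (130 uM final) triggers the TbPYK reaction after compound addition; incubation is 45 min at room temperature. Kinase-Glo Plus is then added and luminescence imaged. Normalized data are fitted to concentration-effect curves.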
Shiga inhibitor – blocks Shiga toxin action in Vero cells; Vero cells, Shiga toxin protein synthesis inhibition reporter; inhibition, % at 38.7 µM; 9.2% of 290,000 active; in the data active = inhibition mostly above about 28%, no sharp cut-off; inactive = mostly below about 43%; note: 0% is about no effect
Cycloheximide cs – affects cycloheximide protein synthesis inhibition readout, counter-screen; cell reporter, cycloheximide protein synthesis inhibition counterscreen; max response, %; 12% of 300,000 active; AID 2314; in the data active = max response mostly above about 13%, no sharp cut-off; inactive = mostly below about 14%; note: read at 38.3 µM for the half of the compounds with a filed dose; 0% is about no effect
LmPK inh – inhibitors of Leishmania mexicana pyruvate kinase. Q27686. purified LmPK, Kinase-Glo ATP luminescence, 1 h. Potency, µM (top dose mostly 57.5 µM), for the others: at the highest dose activity change, negative = inhibition, usual class: inhibitors. 0.37% of 290,000 active; note: potency is the fitted concentration of half-maximal effect; % is set by controls: 0 for no effect and ±100 for the full control effect
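In 50 mM imidazole pH 7.2 with 7 mM MgCl2, LmPK (0.1 nM) turned over PEP (0.5 mM) and ADP (0.1 mM) for 1 h at room temperature. Luciferase read-out of ATP.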
* marks the source's active call; other numbers are inactive results; ? = inconclusive; / = not tested or not shown; [ ] = remark or other dose. Unless noted, calls come from the whole dose curve; as a rule, active = well fitted curve in the direction sought with a large enough effect; inconclusive = small, poorly fitted or top-dose-only effect, or another doubt; inactive = no such curve, though single readings can be large; an effect the other way counts as inactive or inconclusive.

SMILES	Giardia FBPA inh	Sm TGR inh	TbPYK inhibitor	Shiga inhibitor	Cycloheximide cs	LmPK inh
Cc1ccc(/C=C/C(=O)N2CCCN(C(=O)/C=C/c3ccc(C)cc3)CC2)cc1	0%	6%	3%	34	16*	1%
CCOC(=O)c1ccc(NC(=O)C(=O)NCc2ccc(/C=C(/C#N)C(=O)NCCOC)o2)cc1	0%	6%	-3%	17	7	-2%
CC(C)Cn1c(=O)c2sccc2n2c(CCCC(=O)NCCc3ccc(Cl)cc3)nnc12	/	-11%	2%	/	/	/
Cc1nn2c3c(cnc2c1-c1ccc(F)cc1)C(=O)CC(c1ccccc1)C3 (stereo not given)	/	1%	-4%	/	/	/
COc1ccc(OCC(=O)Nc2cc3c(cc2C(=O)O)OCCCO3)cc1	2%	2%	-27%	-6	-1	-2%
CCOc1ccc(Nc2sc(C(=O)c3ccc4c(c3)OCO4)c(N)c2S(=O)(=O)c2ccc(C)cc2)cc1	/	0%	-7%	/	/	/
CCCn1cc2c(c1-c1ccc(C)cc1)c(=O)n(C)c(=O)n2C	0%	0%	-1%	-5	-2	0%
CC1(C)Cc2c(c(-c3ccco3)nc3sc4c(NCCO)ncnc4c23)CO1	-1%	14µM*	0%	24	-5	10%[11.5 µM]
CN(C)c1ccc(/C=C/c2cccc[n+]2[O-])cc1	-11%	1%	-18%	59*	33*	-2%
Cn1c(C2=C(O)CN(Cc3ccccc3)C2=N)[n+](C)c2ccccc21	4%	3%	-5%	50	15	2%
O=C(Nc1ccc(Cl)cc1)C1CCN(c2nc3ccccc3n3cccc23)CC1	/	-7%	2%	/	/	/
O=C(Nc1ccccc1)Nc1ccc2ncoc2c1	-2%	10%	2%	64*	42*	-22%
ON=C1c2ccccc2-c2ccccc21	3%	7%	1%	23*	25*	5%
O=C(CN1CCCCCC1)N/N=C/c1cccc(Cl)c1Cl	-13%	-6%	-6%	105*	24*	-2%
COC(=O)c1ccc(=O)c2nc3/c(=C/O)c(O)cc(=O)c3[nH]c12	-21%	50µM*	1%	11	1	-11%
COc1ccc(CN2CN(S(=O)(=O)c3cccs3)c3nc4ccccc4nc32)cc1	?	0%	6%	80*	48*	10%
CCC(C)NC(=O)c1cc2cc3ccc(OC)cc3nc2s1 (stereo not given)	-19%	-4%	-2%	88*	57*	-23%
CCc1ccccc1NC(=O)C1=CN2CCS(=O)(=O)N=C2C=C1	/	0%	-1%	/	/	/
COc1cc(/C=C2\COC/C(=C\c3ccc(O)c(OC)c3)C2=O)ccc1O	?	50µM*	-5%	37*	33*	11%
O=C(CCN1C(=O)c2ccccc2Sc2ncccc21)Nc1ccc(F)cc1	/	16µM*	-1%	/	/	/
CCOCCCNC(=S)NCCc1ccccc1	2%	-2%	-9%	108*	43*	-1%
COc1ccc(N2CCN(C(=O)c3ccc(NS(=O)(=O)c4ccccc4)cc3)CC2)cc1	-22%	-9%	1%	35	20*	0%
COC(=O)c1ccc2ccccc2n1	/	/	2%	/	/	/
Cc1ccc(C(=O)NCc2ccc3c(c2)OCO3)o1	-4%	8%	-2%	/	2	-2%
COc1ccc(NC(=O)c2ccc(C(=O)c3ccccc3)o2)cc1	-3%	0%	-1%	28	30*	7%
SMILES	Giardia FBPA inh	Sm TGR inh	TbPYK inhibitor	Shiga inhibitor	Cycloheximide cs	LmPK inh
Cc1cccc(Nc2c(O)nc[nH]c2=O)c1	/	/	-6%	/	/	/
C/C(=N/NC(=O)c1cccc(N2CCCC2=O)c1)c1ccc(Br)cc1	4%	8%	3%	8	-2	-10%
COc1ccc(N2CC(C(=O)N[C@@H](CC(C)C)C(=O)NC3CCCC3)CC2=O)cc1 (stereo not given in full)	/	0%	-5%	19	-3	-2%
CC(=O)Oc1ccc(-c2csc(Nc3cccc(C)n3)n2)cc1	4%	-5%	4%	91*	45*	-9%
CCc1ccc2[nH]c(=O)c(C(c3nnnn3CCOC)N3CCN(c4ccccc4)CC3)cc2c1 (stereo not given)	-24%	45µM*	-14%	2	-2	4%
O=C1CC(c2ccccc2)=Nc2ccccc2N1	2%	-8%	-3%	13	10	-3%
Cc1[nH]c2ccc(Cl)cc2c(=O)c1CN1CCCC1	0%	28µM*	3%	-10	-4	7%
Cc1ccc(-c2nc(CS(=O)CC(=O)N3CCC4(CC3)OCCO4)c(C)o2)cc1 (stereo not given)	2%	45µM*	/	-1	-1	-5%
COc1cc(CN2CCN(S(=O)(=O)c3ccc(NC(C)=O)cc3)CC2)cc(OC)c1O	?	?	0%	-15	-4	-2%
CC(=O)Nc1cccc(C(=O)N/N=C/c2c[nH]c3ccccc23)c1	5%	5%	-1%	39	13*	-1%
COc1ccc(C(=S)Nc2ccc(N(C)C)cc2)cc1	0%	-11%	2%	78*	37*	1%
CC(=O)c1ccc(N2CCN(C(=O)c3noc4c3CSc3ccccc3-4)CC2)cc1	0%	?	3%	13	17*	2%
CC(C)(C)n1ncc2c(=O)n(CC(=O)NC3CCCCC3)cnc21	8%	0%	3%	85*	35*	1%
CCCn1c2ccccc2c2cnn(CC(=O)Nc3cc(OC)c(OC)c(OC)c3)c(=O)c21	/	-8%	7%	/	/	/
CCOC(=O)c1ccc(NC(=O)C2CCN(C(=O)N3CC(C)Oc4ccc(C)cc43)CC2)cc1 (stereo not given)	/	-4%	2%	/	/	/
CC1Cc2ccccc2N1C(=O)CSc1ccccc1 (stereo not given)	0%	-5%	2%	98	51*	0%
Cc1nc(CNC(=O)c2cc(COc3ccc(F)cc3Cl)on2)cs1	-3%	-2%	9%	10	8	4%
O=C(CSc1nc(-c2ccccc2Cl)ns1)NCc1ccc2c(c1)OCO2	-2%	6%	4%	-11	-1	1%
COc1ccc2nc(/N=C/c3cccc(OC)c3O)sc2c1	20%	8%	-4%	26	26*	-18%
Cc1oc2c(c(C)cc3oc(=O)c(CC(=O)NCCc4ccccc4)c(C)c32)c1C	/	-4%	3%	/	/	/
COc1ccc(N2CC(NC(=O)CCCc3ccccc3)CC2=O)cc1 (stereo not given)	/	7%	-11%	/	/	/
CCS(=O)(=O)N1Cc2ccccc2CC1C(=O)Nc1ccccc1OC (stereo not given)	-4%	3%	4%	12	9	0%
O=C(O)c1ccccc1SC1CC(=O)N(c2cccc3ccccc23)C1=O (stereo not given)	3%	1.8µM*	-26%	20	-3	7%
